AmpC no deterg = inhibitors of E. coli AmpC beta-lactamase without detergent; AmpC nitrocefin hydrolysis, absorbance 480 nm, 0.0001% Triton; 0.52% of 330,000 active; P00811; AID 485341; Potency, µM (top dose mostly 57.1 µM), actives largely listed as inhibitors; further: nearly all actives have a fitted effect of over 20% in size
Target sequence (P00811 whole entry, looked up): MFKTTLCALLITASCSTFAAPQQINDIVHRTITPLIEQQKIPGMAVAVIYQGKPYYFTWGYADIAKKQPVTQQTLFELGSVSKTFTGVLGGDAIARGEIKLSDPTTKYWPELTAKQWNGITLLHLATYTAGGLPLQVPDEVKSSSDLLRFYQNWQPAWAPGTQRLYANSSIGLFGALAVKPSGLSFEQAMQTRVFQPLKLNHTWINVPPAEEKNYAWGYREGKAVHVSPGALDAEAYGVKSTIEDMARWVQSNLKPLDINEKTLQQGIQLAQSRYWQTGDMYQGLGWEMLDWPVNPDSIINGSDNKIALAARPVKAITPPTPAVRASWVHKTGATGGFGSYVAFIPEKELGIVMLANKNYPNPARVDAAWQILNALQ
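AmpC (5.3 nM in the dispensed reagent) in 20 mM phosphate pH 7.0 with 0.01% (detergent screen) or 0.0001% Triton X-100 was preincubated with compounds for 15 min at room temperature. Nitrocefin was then added from an 800 uM solution, and hydrolysis was followed at 480 nm.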
AMA1 RON2 block = AMA1-RON2 (P. falciparum) interaction inhibition; AlphaScreen AMA1-biotinylated RON2 peptide binding; Potency, µM (doses to about 58.2 µM), most hits filed as inhibitors; 0.2% of 360,000 active; AID 720542; further: nearly all actives have a fitted effect of over 45% in size
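AMA1 (3D7) with his tag at 25 nM final met compounds first, then biotinylated RON2 peptide at 25 nM; detection used donor plus acceptor beads, 10 µg/mL apiece, read by AlphaScreen after 30 min at room temperature.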
SARS PLP yeast = inhibitors of SARS-CoV papain-like protease in yeast | S. cerevisiae expressing SARS-CoV PLpro, growth rescue | Potency, µM (highest dose often 32.9 µM), hits mostly activators | 0.19% of 330,000 active; calls by dose curve; further: nearly all actives have a fitted effect of over 55% in size
CHX counter = affects cycloheximide protein synthesis inhibition readout, counter-screen | 12% of 300,000 active | cell reporter, cycloheximide protein synthesis inhibition counterscreen | AID 2314 | max response, %; in the data active means max response mostly above about 13%, no sharp cut-off; inactive means mostly below about 14%; further: read at 38.3 µM for the half of the compounds with a filed dose
Shiga inhibitor = blocks Shiga toxin action in Vero cells. inhibition, % at 38.7 µM. 9.2% of 290,000 active. Vero cells, Shiga toxin protein synthesis inhibition reporter; in the data active means inhibition mostly above about 28%, no sharp cut-off; inactive means mostly below about 43%
AmpC inh detg = inhibitors of E. coli AmpC beta-lactamase with detergent; Potency, µM (doses to about 114 µM), hits mostly inhibitors; AmpC hydrolysis of nitrocefin, absorbance 480 nm, 0.01% Triton; P00811; AID 485294; 0.041% of 370,000 active; further: nearly all actives have a fitted effect of over 25% in size
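AmpC (5.3 nM in the dispensed reagent) in 20 mM phosphate pH 7.0 with 0.01% (detergent screen) or 0.0001% Triton X-100 was preincubated with compounds for 15 min at room temperature. Nitrocefin was then added from an 800 uM solution, and hydrolysis was followed at 480 nm.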
Large screens that a line does not name were inactive. Many of the other results were omitted from the sample, so hits are more common in it than they were. Unless noted, the call rests on the fitted dose curve; in most records, active means well fitted curve in the direction sought with a large enough effect; inconclusive means small, poorly fitted or top-dose-only effect, or another doubt; inactive means no such curve, though single readings can be large; an effect the other way counts as inactive or inconclusive.

CC(=O)NC1(NC(C)=O)CCN(C)C(c2ccccc2)C1C (centres undefined)	none
CCc1cccc2c(C(=O)CCl)c[nH]c12	SARS PLP yeast 13µM
Cn1cc(S(=O)(=O)c2cccc(Cl)c2)c(=O)c2cc(F)c(N3CCCCC3)cc21	none (no result: AmpC no deterg, AMA1 RON2 block, SARS PLP yeast, CHX counter, Shiga inhibitor)
O=C(COc1ccccc1F)N1CCCc2ccccc21	CHX counter 22.4, AmpC inh detg inconclusive (no result: Shiga inhibitor)
Cc1ccccc1Nc1nc(N)nc(CSCC(=O)Nc2cccc(Br)c2)n1	none
O=C(N/N=C/c1ccc(OC2CSC2)cc1)c1ccccc1	CHX counter 50, Shiga inhibitor 127
CC(=O)Nc1cccc(NC(=O)Nc2ccc(F)cc2F)c1	none
O=C(Nc1ccc(F)cc1)Nc1csc2c1CCCC2	none (no result: AmpC no deterg, AMA1 RON2 block, SARS PLP yeast, CHX counter, Shiga inhibitor)
CC/C(CC(=O)C(F)(F)F)=N\NC(=O)/C(C#N)=C/N(C)C	none
CCCCOc1ccc(CNC(=O)Cc2ccc(NC(=O)N3CCCCc4ccccc43)cc2)cc1	none (no result: AmpC no deterg, AMA1 RON2 block, SARS PLP yeast, CHX counter, Shiga inhibitor)
COC(=O)/C(=C\c1ccc2c(c1)c1ccccc1n2C)NC(=O)c1ccccc1	none
CC(C)OC(=O)c1sc2nc(-c3ccccc3)ccc2c1N	CHX counter 66, Shiga inhibitor 144, AmpC inh detg inconclusive
Cc1ccc(NC(=O)[C@H](CC(C)C)NC(=O)[C@@H]2Cc3ccccc3CN2)cc1	none
O=C(CCN1C(=O)c2ccccc2C1=O)Oc1ccc2ccccc2c1	none
Cc1c(C(c2ccc(N(C)C)cc2)c2c(C)n(C)n(-c3ccccc3)c2=O)c(=O)n(-c2ccccc2)n1C	none
COc1ccc2[nH]c3c(c2c1)CCN1C(=O)N([C@@H](C)C(=O)NCCc2ccc(F)cc2)C(=O)[C@]31C	AMA1 RON2 block inconclusive
Cc1[nH]n(-c2cccc(Cl)c2)c(=O)c1C=NCC(C)C	CHX counter 43, Shiga inhibitor 96
COc1ccc(-n2c(C)cc(C(=O)Cn3nc(C(=O)O)c4ccccc4c3=O)c2C)cc1	CHX counter 26, Shiga inhibitor 34
S=C(NCc1ccccn1)Nc1ccc(Cl)cc1Cl	CHX counter 44.8
Clc1ccc(-c2noc(CN3CCCC3)n2)cc1	CHX counter 37, Shiga inhibitor 65
CCOC(=O)c1cc2c(s1)-c1c(C)cccc1OC2	CHX counter 51, Shiga inhibitor 168
CC(=O)c1ccc(OCC(=O)NC2CCCN(Cc3ccccc3F)C2)cc1 (centres undefined)	AmpC inh detg inconclusive
COc1ccccc1-c1cc(-c2cc(Cl)ccc2O)n[nH]1	CHX counter 17
Cc1ccc([N+](=O)[O-])cc1N/C=C/C(=O)c1ccco1	CHX counter 64.7, Shiga inhibitor 124.5
COc1ccc(S(=O)(=O)NCC2CCCN(C(=O)CNC(C)=O)C2)cc1 (centres undefined)	none
O=C(CN1C(=O)COc2ccccc21)N(Cc1ccccc1)Cc1ccccn1	CHX counter 35, AmpC inh detg inconclusive
CC(C)C[C@@H](NC(=O)[C@@H](O)[C@H](N)Cc1ccccc1)C(=O)O	CHX counter 40.5, Shiga inhibitor 34.3 (no result: AmpC no deterg, AMA1 RON2 block, SARS PLP yeast, AmpC inh detg)
COC(=O)c1ccccc1OCCOc1ccccc1C(=O)OC	none
COc1ccc(CN(CC2CCCO2)C(=O)c2cc3ccccc3oc2=O)cc1 (centres undefined)	none
N/N=C1\CCCc2c1[nH]c1ccc([N+](=O)[O-])cc21	none
O=C(C1CCCN(Cc2cccnc2)C1)N1CCCCC1 (centres undefined)	CHX counter 22
CC(C)(C)OC(=O)C[C@@H]1C/C=C\C[C@H](CC(=O)N(CCO)Cc2ccccc2)C(=O)N2CCC[C@H]2COC1=O	none (no result: CHX counter, Shiga inhibitor, AmpC inh detg)
CC1CCC2(CC1)NC(=O)N(CC(=O)Nc1ccc3c(c1)OCCO3)C2=O (centres undefined)	CHX counter 41, Shiga inhibitor 71
Fc1ccc(CNC(=S)Nc2ccc(Cl)cc2Cl)cc1	none
COc1cccc(Cn2cc(C)cc(NC(=O)NCc3ccccc3)c2=O)c1	CHX counter 14.6 (no result: Shiga inhibitor)
NC(=O)c1c(NC(=O)c2ccccc2C(=O)O)sc2c1CCCC2	none
Cc1cccnc1NC(=O)Cn1nc(-c2ccccc2)oc1=S	CHX counter 40, Shiga inhibitor 89
COc1cc(OC)cc(C(=O)N[C@H](C(=O)OCC(=O)NC(=O)c2cccn2C)C(C)C)c1	none
CC(C)=C(NC(=O)c1ccccc1)C(N)=O	none
CCc1ccc(-n2nc(C)c3c(C)cc(=O)n(CC(=O)Nc4ccc(OC)c(OC)c4)c32)cc1	none (no result: AmpC no deterg, AMA1 RON2 block, SARS PLP yeast, CHX counter, Shiga inhibitor)
Cc1cccc(NC(=O)CSc2nc(=O)n(CCN3CCOCC3)c3c2CCCC3)c1C	none (no result: SARS PLP yeast, CHX counter, Shiga inhibitor)
COc1ccc(-c2cc(=O)c3cc(O)ccc3o2)cc1	CHX counter 53, Shiga inhibitor 62
Cc1cccc(NC(=O)NCC2CC2)c1	CHX counter 14.1
O=C(CCCOC(=O)c1ccc(O)cc1)c1ccccc1	none (no result: CHX counter, Shiga inhibitor, AmpC inh detg)
NS(=O)(=O)c1ccc(NCC2COc3ccccc3O2)c([N+](=O)[O-])c1 (centres undefined)	CHX counter 16
COc1ccc(-n2ncc3c(NCC4CCCO4)ncnc32)cc1 (centres undefined)	CHX counter 68, Shiga inhibitor 95, AmpC inh detg inconclusive
CC(=O)c1cccc(NC(=O)NNC(=O)c2ccc3ccccc3c2)c1	none
COc1cccc2cc(/C(=N/O)c3ccccc3)oc12	CHX counter 26.0
Cc1[nH]n(-c2ccccc2)c(=O)c1C=NCc1ccco1	CHX counter 41, Shiga inhibitor 98 (no result: AMA1 RON2 block)
CCn1ncc(Br)c1C(=O)Nc1ccc(F)cc1F	AmpC no deterg 0.32µM
CCOC(=O)c1c(C)oc2c1c(C=NCCO)c(O)c1ccccc12	CHX counter 28
CCOc1ccc(NC(=O)CCSc2ccc3ccccc3n2)cc1	CHX counter 15
O=C(COc1ncnc2c(Cl)cc(Cl)cc12)NC1CCCCCC1	none
Cc1ccccc1NC(=O)Nc1cccs1	none
Cc1cc(NC(=O)COC(=O)CCNS(=O)(=O)c2cccc(C(F)(F)F)c2)no1	none
Cc1cccc(NC(=O)CC2CCC2)c1	CHX counter 20.0, AmpC inh detg inconclusive
O=C(O)c1ccc(-c2ccc(/C=N/Nc3ccc([N+](=O)[O-])cc3)o2)cc1	CHX counter 16, Shiga inhibitor 92
CN(C)c1cccc(C(=O)NCc2ccc(Cl)cc2)c1	CHX counter 27, Shiga inhibitor 71
CN(Cc1nc2ccccc2n1C)S(=O)(=O)c1ccc(F)cc1	AmpC no deterg inconclusive, CHX counter 16.0
CCn1ncc(Br)c1C(=O)Nc1nccs1	AmpC no deterg inconclusive
O=C(CN1CCCC1)N1CCCC(c2ccc(F)cc2)c2ccc(F)cc21 (centres undefined)	AmpC inh detg inconclusive
CC(C)C(=O)Nc1ccc(N2CCN(C)CC2)c(F)c1	CHX counter 22
Cc1cc(=O)[nH]c(SCC(=O)c2ccc(C(C)C)cc2)n1	CHX counter 34, Shiga inhibitor 32
Cc1ccc(C(=O)Nn2cnc3ccccc3c2=O)cc1C	CHX counter 44, Shiga inhibitor 83
CC1(C)COC(c2coc3ccccc3c2=O)OC1	CHX counter 46, Shiga inhibitor 87
